# Measurements: the supplement of paper PMC8728848
# Many of the other results were omitted from the sample, so the strongest signals are more common in it than they were.
# B1: rAAL-H59Q (Agrocybe aegerita), Q6WY08 (protein)
# chain: MQGVNIYNISAGTSVDLAAPVTTGDIVTFFSSALNLNAGAGNPNNTTLNLFAENGAYLLQIAFRLQENVIIFNSRQPDGPWLVEQRVSDVANQFAGIDGKAMVTVFDHGDKYQVVINEKTVIQYTKQISGLTLSLSYNATEETSIFSTVVEAVTYTGLALEHHHHHH
# Columns and labels:
# Experiment in all cases: glycan array binding signal (z-score within array); higher = stronger binding
# Conditions in all cases: glycan notation: IUPAC condensed, linker removed; mutation: H59Q
# [1] = target: Fuc(a1-2)Gal(b1-3)[Fuc(a1-4)]GlcNAc(b1-2)Man(a1-3)[Fuc(a1-2)Gal(b1-3)[Fuc(a1-4)]GlcNAc(b1-2)Man(a1-3)]Man(b1-4)GlcNAc(b1-4)GlcNAc
# Outline: (§1)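 The binding signal is a Z-score computed within each array. Data were drawn from 3228 arrays in the Consortium for Functional Glycomics database, restricted to those with a known protein sequence. Scores were averaged over arrays of the same protein sequence at different concentrations or buffers, and over linkers, and negative values can be taken as non-binding.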
# [2] = target: Fuc(a1-2)Gal(b1-4)GlcNAc(b1-3)Gal(b1-4)GlcNAc(b1-3)Gal(b1-4)GlcNAc
# Outline: as §1
# [3] = target: Fuc(a1-2)Gal(b1-4)GlcNAc6S
# Outline: as §1
# [4] = target: Fuc(a1-2)Gal(b1-4)[Fuc(a1-3)]GlcNAc
# Outline: as §1
# [5] = target: Fuc(a1-2)Gal(b1-4)[Fuc(a1-3)]GlcNAc(b1-2)Man(a1-3)[Fuc(a1-2)Gal(b1-4)[Fuc(a1-3)]GlcNAc(b1-2)Man(a1-6)]Man(b1-4)GlcNAc(b1-4)[Fuc(a1-6)]GlcNAc
# Outline: as §1
# [6] = target: Fuc(a1-2)[Gal(a1-3)]Gal(b1-4)[Fuc(a1-3)]Glc
# Outline: as §1
# [7] = target: Fuc(a1-2)[GalNAc(a1-3)]Gal(b1-3)GlcNAc(b1-2)Man(a1-3)[Fuc(a1-2)[GalNAc(a1-3)]Gal(b1-3)GlcNAc(b1-2)Man(a1-6)]Man(b1-4)GlcNAc(b1-4)[Fuc(a1-6)]GlcNAc
# Outline: as §1
# [8] = target: Fuc(a1-2)[GalNAc(a1-3)]Gal(b1-3)GlcNAc(b1-3)GalNAc
# Outline: as §1
# [9] = target: Fuc(a1-2)[GalNAc(a1-3)]Gal(b1-4)GlcNAc(b1-6)GalNAc
# Outline: as §1
# [10] = target: Fuc(a1-3)[Gal(b1-4)]GlcNAc(b1-6)GalNAc
# Outline: as §1
# Gal(a1-3)Gal(b1-4)Glc = target: Gal(a1-3)Gal(b1-4)Glc
# Outline: as §1
# [11] = target: Gal(b1-3)GlcNAc(a1-3)Gal(b1-4)GlcNAc
# Outline: as §1
# [12] = target: Gal(b1-3)GlcNAc(b1-3)Gal(b1-4)GlcNAc
# Outline: as §1
# [13] = target: Gal(b1-3)GlcNAc(b1-3)Gal(b1-4)GlcNAc(b1-2)[Gal(b1-3)GlcNAc(b1-3)Gal(b1-4)GlcNAc(b1-6)]Man(a1-6)[Gal(b1-3)GlcNAc(b1-3)Gal(b1-4)GlcNAc(b1-2)Man(a1-3)]Man(b1-4)GlcNAc(b1-4)[Fuc(a1-6)]GlcNAc
# Outline: as §1
# [14] = target: Gal(b1-3)[Fuc(a1-4)]GlcNAc
# Outline: as §1
# [15] = target: Gal(b1-4)GlcNAc(b1-2)Man(a1-3)[GlcNAc(b1-4)][Gal(b1-4)GlcNAc(b1-2)Man(a1-6)]Man(b1-4)GlcNAc(b1-4)GlcNAc
# Outline: as §1
# [16] = target: Gal(b1-4)GlcNAc(b1-2)Man(a1-3)[Man(a1-6)]Man(b1-4)GlcNAc(b1-4)GlcNAc
# Outline: as §1
# [17] = target: Gal(b1-4)GlcNAc(b1-2)Man(a1-6)[Man(a1-3)]Man(b1-4)GlcNAc(b1-4)GlcNAc
# Outline: as §1
# [18] = target: Gal(b1-4)GlcNAc(b1-3)Gal(b1-4)GlcNAc(b1-2)Man(a1-3)[Gal(b1-4)GlcNAc(b1-3)Gal(b1-4)GlcNAc(b1-2)Man(a1-6)]Man(b1-4)GlcNAc(b1-4)[Fuc(a1-6)]GlcNAc
# Outline: as §1
# [19] = target: Gal(b1-4)GlcNAc(b1-3)[GlcNAc(b1-6)]Gal(b1-4)GlcNAc
# Outline: as §1
# Gal3S(b1-3)GalNAc = target: Gal3S(b1-3)GalNAc
# Outline: as §1
# Gal3S(b1-3)GlcNAc = target: Gal3S(b1-3)GlcNAc
# Outline: as §1
# Gal3S(b1-4)Glc = target: Gal3S(b1-4)Glc
# Outline: as §1
# Gal3S(b1-4)Glc6S = target: Gal3S(b1-4)Glc6S
# Outline: as §1
# Gal3S(b1-4)GlcNAc = target: Gal3S(b1-4)GlcNAc
# Outline: as §1
# [20] = target: Gal3S(b1-4)[Fuc(a1-3)]GlcNAc6S
# Outline: as §1
# Gal3S4S(b1-4)GlcNAc = target: Gal3S4S(b1-4)GlcNAc
# Outline: as §1
# Gal3S6S(b1-4)GlcNAc6S = target: Gal3S6S(b1-4)GlcNAc6S
# Outline: as §1
# Gal6S(b1-3)GlcNAc6S = target: Gal6S(b1-3)GlcNAc6S
# Outline: as §1
# Gal6S(b1-4)GlcNAc = target: Gal6S(b1-4)GlcNAc
# Outline: as §1
binder,measurement,setting,value
B1,glycan array binding signal (z-score),[1],-0.014
same,glycan array binding signal (z-score),[2],-0.113
same,glycan array binding signal (z-score),[3],-0.085
same,glycan array binding signal (z-score),[4],-0.09
same,glycan array binding signal (z-score),[5],0.171
same,glycan array binding signal (z-score),[6],-0.097
same,glycan array binding signal (z-score),[7],-0.106
same,glycan array binding signal (z-score),[8],-0.035
same,glycan array binding signal (z-score),[9],-0.124
same,glycan array binding signal (z-score),[10],-0.126
same,glycan array binding signal (z-score),Gal(a1-3)Gal(b1-4)Glc,-0.07
same,glycan array binding signal (z-score),[11],-0.119
same,glycan array binding signal (z-score),[12],-0.093
same,glycan array binding signal (z-score),[13],0.115
same,glycan array binding signal (z-score),[14],-0.116
same,glycan array binding signal (z-score),[15],-0.06
same,glycan array binding signal (z-score),[16],-0.059
same,glycan array binding signal (z-score),[17],0.003
same,glycan array binding signal (z-score),[18],-0.015
same,glycan array binding signal (z-score),[19],-0.115
same,glycan array binding signal (z-score),Gal3S(b1-3)GalNAc,7.76
same,glycan array binding signal (z-score),Gal3S(b1-3)GlcNAc,0.192
same,glycan array binding signal (z-score),Gal3S(b1-4)Glc,0.7
same,glycan array binding signal (z-score),Gal3S(b1-4)Glc6S,0.468
same,glycan array binding signal (z-score),Gal3S(b1-4)GlcNAc,0.615
same,glycan array binding signal (z-score),[20],0.694
same,glycan array binding signal (z-score),Gal3S4S(b1-4)GlcNAc,-0.119
same,glycan array binding signal (z-score),Gal3S6S(b1-4)GlcNAc6S,0.071
same,glycan array binding signal (z-score),Gal6S(b1-3)GlcNAc6S,-0.113
same,glycan array binding signal (z-score),Gal6S(b1-4)GlcNAc,-0.086
